The record followed here is PubChem BioAssay (NCATS).

Assay [1] deals with Glutathione peroxidase 1 (Homo sapiens) (UniProt P07203). Briefly: Primary qHTS Assay for Inhibitors of Recombinant Selenoprotein Glutathione Peroxidase 1 (GPX1) (AID 1845191). For activity, negative = inhibition: % is set by controls: 0 for no effect and ±100 for the full control effect. Note: nearly all actives have a fitted effect of over 65% in size. In a few lines: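 NADPH consumption tracked by fluorescence at 340/450 nm between t=0 and t=15 min, room temperature. Final mix: 10 nM GPX1, 100 nM glutathione reductase, 1 mM GSH, 0.5 mM NADPH, 0.5 mM cumene hydroperoxide, 0.01% BSA; 30 min compound–enzyme preincubation.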

Assay [2] deals with Phospholipid hydroperoxide glutathione peroxidase GPX4 (Homo sapiens) (UniProt P36969). Kind of assay: Primary qHTS Assay for Inhibitors of Recombinant Selenoprotein Glutathione Peroxidase 4 (GPX4) (AID 1845192). For activity change, negative = inhibition: series mostly up to about 50 µM; % is set by controls: 0 for no effect and ±100 for the full control effect. Note: nearly all actives have a fitted effect of over 65% in size. In a few lines:
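NADPH consumption followed by fluorescence at 340/450 nm, t=0 and after 15 min at room temperature. Reaction started with cumene hydroperoxide (0.5 mM final) after 30 min compound–GPX4 preincubation; final 200 nM GPX4, 100 nM GR, 1 mM GSH, 0.5 mM NADPH.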

The target of assay [3] is Luciferin 4-monooxygenase (Photinus pyralis) (UniProt P08659). Briefly: Primary firefly luciferase (FLuc) qHTS assay for identification of artifact compounds. (AID 1845220).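 For activity change, negative = inhibition: series mostly up to about 54 µM; plate controls were DMSO vehicle for no effect and no enzyme for full effect.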 Note: nearly all actives have a fitted effect of over 60% in size. The method in brief: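 FLuc 10 nM; luciferin 10 uM; ATP 10 uM; Tris-acetate pH 7.6, Mg-acetate 10 mM; 15 min RT preincubation; 5 min reaction; luminescence.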
Background: In qHTS, concentration-response curves come from the screen itself.

Assay [4] is described as follows: Primary fluorescence-based thiol-reactive (MSTI) qHTS assay for identification of artifact compounds. (AID 1845221).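 For activity change, negative = thiol reactive: series mostly up to about 54 µM; thiol-reactive compounds lower the probe fluorescence signal.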 Note: nearly all actives have a fitted effect of over 65% in size. Note: potency is the fitted concentration of half-maximal effect. The method in brief:
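Compounds were incubated 1 h at room temperature in the dark with the MSTI probe (4 uM) in PBS pH 7.4, 2% DMSO. Signals were normalized between Acetyl-MSTI and MSTI.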

Assay [5] concerns Nanoluciferase (engineered Oplophorus gracilirostris luciferase). Briefly: Primary Nanoluciferase (NLuc) qHTS assay for identification of artifact compounds. (AID 1845222).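 Note: NLuc secreted into diluted conditioned medium of S16 cells; series mostly up to about 54 µM; 0% = DMSO and -100% = no enzyme.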 In a few lines: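 NLuc from S16 cell medium (1:55) plus test compounds, 15 min, room temperature. Luminescence after Nano-Glo (1:100) addition, 5 min.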
Assay [6] is described as follows: Primary redox qHTS assay for identification of artifact compounds. (AID 1845223).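 Note: 0% = DMSO and 100% = reference compound.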 The method in brief: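 Redox-cycling detection via DTT (250 uM final) oxidation coupled to Amplex Red (25 uM)/HRP (250 mU/mL) in HBSS. 15 min preincubation plus 30 min after DTT, room temperature. Ex/Em 525/598 nm; 4-parameter Hill fit against DMSO and 10 uM DA3003.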

Each structure is given as a SMILES string. A number with no mark means an inactive call. Results filed as inconclusive are left out. Active and inactive are the calls of the source. Calls come from the whole dose curve; as a rule, active = well fitted curve in the direction sought with a large enough effect; inconclusive = small, poorly fitted or top-dose-only effect, or another doubt; inactive = no such curve, though single readings can be large; an effect the other way counts as inactive or inconclusive.

Sequence of Phospholipid hydroperoxide glutathione peroxidase GPX4 (Homo sapiens) (P36969 whole entry, looked up): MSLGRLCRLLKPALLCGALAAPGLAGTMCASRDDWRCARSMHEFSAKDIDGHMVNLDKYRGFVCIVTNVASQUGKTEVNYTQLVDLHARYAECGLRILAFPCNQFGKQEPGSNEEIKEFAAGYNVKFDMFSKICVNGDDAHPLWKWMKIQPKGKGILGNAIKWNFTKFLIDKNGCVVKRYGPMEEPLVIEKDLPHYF
Sequence of Glutathione peroxidase 1 (Homo sapiens) (P07203 whole entry, looked up): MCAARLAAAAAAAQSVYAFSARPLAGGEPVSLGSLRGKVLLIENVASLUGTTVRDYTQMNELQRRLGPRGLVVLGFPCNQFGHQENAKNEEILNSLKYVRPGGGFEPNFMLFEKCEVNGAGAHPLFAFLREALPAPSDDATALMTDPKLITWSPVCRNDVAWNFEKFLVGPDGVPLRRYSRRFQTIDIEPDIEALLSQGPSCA

As for `COc1ccc(NC(=O)C2C[C@H](C)CC[C@H]2C(C)C)cc1` (stereo not given in full), the Potency entry in assay [1], in assay [2], in assay [3], in assay [4], in assay [5] and in assay [6] was “inactive” throughout.
On to `C=C1C(=O)OC2C1CCC1(C)C(O)CCC(=C)C21` (stereo not given), for which the Potency result in assay [1], in assay [2], in assay [3], in assay [5] and in assay [6] was “inactive” each time. Besides, the Potency in assay [4] was 11.9 µM (active).
As to `CC(=O)O[C@@H]1C[C@]2(C)[C@@]3(CCC4[C@@]5(C)CC[C@H](O[C@@H]6O[C@H](C(=O)O)[C@@H](O)[C@H](OC7OC(CO)C(O)C(O)[C@H]7O[C@@H]7O[C@@H](C)[C@H](O)[C@@H](O)[C@H]7O[C@@H]7OC[C@](O)(CO)[C@H]7O)[C@H]6OC6OC(CO)C(O)C(O)C6O)C(C)(C)C5CC[C@]42C)OC[C@@]12CCC(C)(C)CC23` (stereo not given in full), the activity, negative = inhibition in assay [1] is -11.2% [at 9.52 µM]; in assay [5], 0.912% [at 11.6 µM]. Besides, the activity change, negative = inhibition in assay [2] was -2.16% [at 9.73 µM]; in assay [3], -3.18% [at 11.6 µM]. Moreover, the activity change, negative = thiol reactive in assay [4] was 238% [at 11.5 µM]. Also, the redox activity (% of DA3003) in assay [6] is 8.79% [at 11.5 µM].
Turning to `CCC(C)C1NC(=O)C(Cc2ccccc2)NC(=O)C(CCCCCC(=O)C(O)CO)NC(=O)C2CCCCN2C1=O` (stereo not given), the Potency result in assay [1], in assay [2], in assay [3], in assay [4], in assay [5] and in assay [6] was “inactive” in each case.
`C=CCc1ccc(OC(C)Cc2ccc(OC)c(OC)c2)c(OC)c1` (stereo not given): the Potency entry in assay [1], in assay [2], in assay [3], in assay [4], in assay [5] and in assay [6] was “inactive” each time.
For `CC[C@H]1CN(c2nc(N)c(C(N)=O)nc2Cl)CCN1C1CCN(Cc2ccc(Cl)cc2)CC1`, the Potency entry in assay [1], in assay [2], in assay [3], in assay [4], in assay [5] and in assay [6] was “inactive” each time.
Take `c1cc(-c2cnn3cc(-c4ccc(N5CCNCC5)cc4)cnc23)c2cccnc2c1`: the Potency entry in assay [1], in assay [2], in assay [3], in assay [4], in assay [5] and in assay [6] was “inactive” each time.
Turning to `O=C(NCCCN1CCOCC1)c1cnn2c(-c3ccccc3)cc(-c3ccccc3)nc12`, the Potency entry in assay [1], in assay [2], in assay [3], in assay [4], in assay [5] and in assay [6] was “inactive” throughout.
Turning to `Clc1ccc(Cn2c(Cc3ccccc3)nc3ccccc32)cc1`, the Potency entry in assay [1], in assay [2], in assay [3], in assay [4], in assay [5] and in assay [6] was “inactive” in each case.
For `O=C(NC[C@H](O)CN1CCc2ccccc2C1)c1ccnc(NC2CCC2)c1`, the Potency entry in assay [1], in assay [2], in assay [3], in assay [4], in assay [5] and in assay [6] was “inactive” in each case.
`CCCCC1CCC(c2nc(-c3ccncc3)no2)CC1` (stereo not given): the Potency result in assay [1], in assay [2], in assay [3], in assay [4], in assay [5] and in assay [6] was “inactive” in each case.
Take `O=C(/C=C/c1ccccc1O)O[C@@H]1O[C@H](CO)[C@@H](O)[C@H](O)[C@H]1O`: the Potency entry in assay [1], in assay [2], in assay [3], in assay [4], in assay [5] and in assay [6] was “inactive” each time.
In the case of `O=C1C(Cc2ccc(O)cc2)N2C(=O)CCN(C(=O)NCc3ccccc3)C2CN1Cc1cccc2ccccc12` (stereo not given), the Potency result in assay [1], in assay [2], in assay [3], in assay [4], in assay [5] and in assay [6] was “inactive” each time.
On to `CCN(Cc1cc(Nc2nc(C)cn3c(-c4cn[nH]c4)cnc23)sn1)C(C)(C)CO`, for which the Potency entry in assay [1], in assay [2], in assay [3], in assay [4], in assay [5] and in assay [6] was “inactive” each time.
In the case of `O=C(Nc1ccccc1Cl)c1cnc2ccc(C3CCNCC3)cn12`, the Potency entry in assay [1], in assay [2], in assay [3], in assay [4], in assay [5] and in assay [6] was “inactive” in each case.
For the molecule `O=C(NCc1ccccc1-c1ccccc1C(=O)NCCc1ccccn1)OCc1ccccc1`, the Potency result in assay [1], in assay [2], in assay [3], in assay [4], in assay [5] and in assay [6] was “inactive” in each case.
In the case of `Nc1nc2c(c(N3CC[C@@H](N)C3)n1)CCCc1ccccc1-2`, the Potency result in assay [1], in assay [2], in assay [3], in assay [4], in assay [5] and in assay [6] was “inactive” each time.
Consider `CCC(=O)N1CCOc2c(cc(-c3ccc(OC)c(OC)c3)cc2OC[C@H]2CCCN(C)C2)C1`, for which the Potency result in assay [1], in assay [2], in assay [3], in assay [4], in assay [5] and in assay [6] was “inactive” in each case.
Consider `O=c1[nH]c([C@@H]2CCCN2)nc2c1oc1ccc(Cl)cc12`, for which the Potency result in assay [1], in assay [2], in assay [3], in assay [4], in assay [5] and in assay [6] was “inactive” each time.
As to `CC(=O)C1=CCC2C3CC=C4CC(O)CC(O)C4(C)C3C(O)CC12C` (stereo not given), the Potency entry in assay [1], in assay [2], in assay [3], in assay [4], in assay [5] and in assay [6] was “inactive” each time.
